From PubChem BioAssay AID651571 (The Scripps Research Institute Molecular Screening Center, 2012) come the findings set out here.

SMILES strings stand for the structures. Among all 1,500 compounds or so, about 1,300 (87%) were called active. No stated cut-off is given here; in the data, active means inhibition above about 9%; inactive means the rest. So high a share suggests a set chosen from earlier hits. These entries were drawn from the full list.

The assay is described as follows: PG9 antibody small-molecule binding – biochemical, TR-FRET, confirmation (AID 651571). Conditions: at 6.7 µM, stronger effect = higher value. (In general: TR-FRET usually uses a lanthanide donor and a delayed reading to cut background.)
As for `N#CC1=C(N)Oc2c(c(=O)oc3ccccc23)C1c1ccccc1OC(=O)c1cccs1` (configuration not stated), the inhibition (usually the change of the read-out against control, counted positive when it falls) was 20.4% (active).

Regarding `CCN(CC)C(=O)c1ccc(NC(=O)c2sccc2-c2ccccc2)cc1`, the inhibition is 16.6% (active).
